Laboratory results reported in ChEMBL document CHEMBL3988442, “University of Dundee, Small-Polar-MMV Screening Library” (2021).
Out of some 48,000 compounds screened, about 13,000 (27%) showed an effect of 50% or more. This is one part of the list.

Each molecule was assayed on Wolbachia pipientis (assay: Anti-Wolbachia Cell-Based Screen). Settings: 5 µM.
Format: functional
Parameters: scale not given: in the data most compounds retested in dose-response had high values

SMILES	Percent Effect [%]
COCCC1CN(c2nc(-c3ccccc3)nc3c2CCNC3)CCO1 (configuration not stated)	-17.27
CN1C[C@@H]2CN(C(=O)C3CC=CC3)C[C@@H]2C1=O	-1.664
C[C@H]1C[C@H]2CN(C(=O)C3=CCCCC3)CC[C@H]2O1	-8.819
Cc1nc(C(=O)N2CC(C)Sc3ccccc32)cs1 (configuration not stated)	-0.9397
CCOc1ccccc1Oc1ccc(CN)cn1	5.762
COCCNC(=O)C[C@@H]1COC[C@H]2CN(C(=O)C3CCOCC3)C[C@@H]12	115.8
CN(C)C(=O)C1CN(Cc2cccs2)CCN(S(C)(=O)=O)C1 (configuration not stated)	110.5
Cc1ccc(S(=O)(=O)Nc2cccnc2O)cc1C	0.1699
c1ccc(Cc2nnc([C@H]3CCN(C4CCCCC4)C3)o2)cc1	3.661
CCN(CC)Cc1nc(Cc2cccc(C(F)(F)F)c2)no1	107.6
Cc1nc(N2CCCCC2)ncc1-c1cc(=O)[nH]c(N2CCCC2)n1	-11.82
Cc1ccsc1CN(Cc1cccnc1)C1CC(C)(C)NC(C)(C)C1.O=C(O)CC(O)(CC(=O)O)C(=O)O	106.7
CC(=O)Nc1nc(CN2CCCC2Cn2cc(C)cn2)cs1 (configuration not stated)	-0.668
Cl.O=C(O)[C@@H]1CCCN1c1nccc(Nc2ccccc2)n1	110.6
Cc1c(CNC(=O)c2cn(CCC3CCCCN3)nn2)cnn1C (configuration not stated)	10.08
COc1ccc(/C=C/CN2CCN(c3ncccc3C(N)=O)CC2)cc1	-5.557
O=C([C@@H]1CCO[C@@H]2CCN(CC3CC3)C[C@H]21)N1CCCC1	-26.98
CC1(C)OCC2(CO1)CN(S(=O)(=O)c1ccc(Cl)s1)C2	-3.142
Cc1occc1-c1nc(NC2CCCC2)ncc1-c1ccccn1	77.82
COC(=O)C1CCCCN1C(=O)c1ccc(N(C)C)cc1F (configuration not stated)	-10.97
NC(=O)C(NC(=O)CSCc1ccc(Cl)s1)c1ccccc1 (configuration not stated)	12.02
CN(C)C(CNS(=O)(=O)c1cnn(C)c1)c1cccc(F)c1 (configuration not stated)	6.578
Cc1ccc(CC2COCCN(S(=O)(=O)c3ccccc3)C2)nc1 (configuration not stated)	86.08
Cc1cnc(N2C[C@@H]3[C@@H](C2)OCC(=O)N3CC2CC2)nc1	5.534
Cc1sc(-c2ccco2)nc1C(=O)N(CC1CCOC1)C1CC1 (configuration not stated)	13.16

SMILES	Percent Effect [%]
O=C(C1CC(=O)N(C2CC2)C1)N1CCN(CCn2cccc2)CC1 (configuration not stated)	-24.19
CC(C)(C)OC(=O)NCC1CCCCN1Cc1ccccn1 (configuration not stated)	1.475
CN(CC(F)(F)F)C(=O)CNC(=O)N1CCCC(C(F)(F)F)C1 (configuration not stated)	92.98
CC(=O)Nc1cc(CN(C)C)ccc1C	-5.311
COc1ccc2nc(C3CC3)cc(C(=O)NCc3ncnn3C)c2c1	-9.156
O=C(Cn1ccc(=O)cc1)N1C[C@H]2CC[C@@H]1CN(c1ncccn1)C2	-6.945
CCc1n[nH]c(C2CN(Cc3nnc(C4CC4)n3C)CCO2)n1 (configuration not stated)	-1.784
COCCN(C)CC(=O)N1C[C@@H](C)[C@](O)(C(C)C)C1	89.33
O=C(NCc1cccc(-n2cncn2)c1)NCC(C1CC1)C1CC1	-15.59
CN(Cc1cccc(F)c1)C(=O)CN1CCCC(Cn2cncn2)C1 (configuration not stated)	16.73
COc1c(CNCC(O)c2cccc(F)c2)c(C(C)C)nn1C (configuration not stated)	6.756
Cc1noc(C)c1S(=O)(=O)N1CCC(Oc2cccnn2)CC1	-5.902
Cl.O=C(O)CC1CN(Cc2ccccc2)CCO1 (configuration not stated)	-7.682
COCCN1C[C@@H]2CN(Cc3ccoc3)CCC[C@]2(C(=O)O)C1.O=C(O)C(F)(F)F.O=C(O)C(F)(F)F	-3.751
CCN1CCC2(CCN(Cc3nccs3)CC2)C1=O.O=C(O)C(F)(F)F	-3.246
COc1ccccc1OCCN1CCCC(c2noc(C3CC3)n2)C1 (configuration not stated)	-3.612
Cc1nn(C)c(C)c1C(=O)N1CCN(c2ccncc2Cl)CC1	86.38
CCN1CC2(CC1=O)CN(C(=O)NC(C)C)CCN(S(C)(=O)=O)C2 (configuration not stated)	100.8
CN(C(=O)C1CCCCC1)[C@@H]1CCC[C@@H](N2CCOCC2)[C@@H]1O	5.741
O=C(C1=NN(Cc2ccccc2)c2ccccc2S1(=O)=O)N1CCCC1	25.7
CC(C)C(Nc1nc(C(F)(F)F)nc2ccccc12)C(=O)O (configuration not stated)	2.163
COCC(=O)N1CCC2(CC1)CN(c1ncccn1)CCO2	-1.945
CCN1CC2(CC1=O)CN(C(=O)N(C)C)CCN(S(C)(=O)=O)C2 (configuration not stated)	-16.32
CC1=N[C@@]2(CC[C@@H]3CN(S(=O)(=O)CC(C)C)C[C@@H]32)C(=O)N1CC1CC1	5.74
N#CC(NC(=O)CCC1CCC1)c1cnn(-c2ccccc2)c1 (configuration not stated)	1.369

SMILES	Percent Effect [%]
CCCc1noc(CCC(=O)N2CCCC2Cn2cc(C)cn2)n1 (configuration not stated)	127.2
COCC1Cn2nnc(-c3cnn(C)c3)c2CN1Cc1ccc(C)s1.O=C(O)C(F)(F)F (configuration not stated)	-9.357
CNC(=O)N1CCN(C(=O)C(C)C)CC2(CC(=O)N(C)C2)C1 (configuration not stated)	-13.05
O=c1c2cccc(Cl)c2ncn1C1CCNC1 (configuration not stated)	5.785
CCCOC1CCCN(Cc2nc(-c3cccs3)oc2C)C1 (configuration not stated)	5.158
O=C(CN1CCN(CCO)CC1)NC(C1CC1)C1CC1	-6.092
CC(C)(C)CC(=O)NC[C@H]1OC[C@@H](NC2CCC(F)(F)CC2)[C@@H]1O	-11.06
CCc1nnsc1C(=O)NCCn1nc2ccccn2c1=O	6.254
O=C(NC1(c2nnn(CC3CC3)n2)CCCC1)c1ccccc1	-31.69
O=C(c1ccc[nH]1)N1CCCC1c1nc(-c2ccccc2)n[nH]1 (configuration not stated)	3.184
NC(=O)C(NCc1cccs1)c1ccccc1 (configuration not stated)	8.593
CCOC1CC2(CCN(C(=O)COC)CC2)c2cc(F)ccc21 (configuration not stated)	-4.976
COC1CCN(C(=O)C2CC(=O)N(c3ccccc3Br)C2)CC1 (configuration not stated)	-10.75
CCn1cc(CN2CCCN(C(=O)c3ccccc3C)CC2)cn1	154.9
CC(C)(C)c1nc(CNC2CCCN(c3cccnn3)C2)no1 (configuration not stated)	-17.48
COc1ncc(C)cc1NC(=O)COc1ccccc1F	-12.82
N#Cc1cccc(Oc2ccc(CN3CCCC3)cc2Cl)n1	1.122
Cc1cc(C)n(CC(C)NC2CCN(Cc3cccnc3)CC2)n1 (configuration not stated)	-17.52
CCNC(=O)NC1CN(CC(=O)NCc2ccccc2C)C[C@@H]1OC (some centres not stated)	-0.1158
CCCc1nc(C)c(C(=O)NCCn2ccnc2)s1	-2.524
O=C(c1ccc2c(c1)[nH]c(=O)n2C1CCCC1)N1CCSCC1	1.159
COc1cc(C(=O)N2CCC(c3n[nH]c(C4CC4)n3)CC2)ccc1C	15.65
O=C(Cc1cccs1)NCc1ccnc(OC2CCOCC2)c1	-13.9
COc1cc(CC2CC(C(N)=O)=NO2)cc2c1OCO2 (configuration not stated)	107.2
Cc1nnc(CN(C)C2CCN(Cc3nnc(C4CCC4)o3)C2)n1C (configuration not stated)	92.95

SMILES	Percent Effect [%]
Cc1ccc2cc(C(=O)N3CCS(=O)(=O)CC3)[nH]c2c1	-4.814
COc1c(C)cnc(CN(C)C(=O)c2cccnc2N(C)C)c1C	-5.056
CCn1c(C2CCN(C(=O)COCC(F)(F)C(F)F)CC2)n[nH]c1=O	14.31
COc1ccc(C(=O)NS(=O)(=O)c2ccc(C#N)cc2C(F)(F)F)cc1	-4.886
COc1ccccc1C(CNC(=O)NCc1cc[nH]n1)N1CCCC1 (configuration not stated)	5.725
CC(C)(C)c1ncc(C(=O)NC(C(N)=O)c2ccccc2)s1 (configuration not stated)	80.78
Cc1ccn(-c2ccc(NCc3ccnc(N4CCCCC4)c3)nn2)n1	4.336
CNC(=O)[C@H]1C[C@H]2OCC[C@H]2N(Cc2ccc(C)o2)C1.O=C(O)C(F)(F)F	-19.44
CC(c1nc(C2CC2)no1)N(C)Cc1ccc(Cl)cc1 (configuration not stated)	-4.386
O=C(O)C(F)(F)F.O=C([C@@H]1C[C@@H]2CCN(C3CCOCC3)C[C@H]2O1)N1CCOCC1	89.37
CN(C)C(=O)C1CCN(C2CCN(CC3CCC3)CC2)CC1.O=C(O)C(F)(F)F.O=C(O)C(F)(F)F	115.1
Cn1cnc(S(=O)(=O)NCC2(O)CCOc3ccccc32)c1 (configuration not stated)	-16.89
CCOCc1ncn2c1CN(C(=O)Nc1cccc(F)c1)CC2	101.4
CSCCc1n[nH]c2c1CN(S(=O)(=O)c1c(C)nn(C)c1C)CC2	-3.086
Cc1cnc(N2C[C@@H]3CCN(CC4CC4)C(=O)[C@H]3C2)nc1	4.769
CN(CCc1ncnn1-c1ccccc1Cl)C1CCS(=O)(=O)C1 (configuration not stated)	107.4
COc1ccc(S(=O)(=O)NC(=O)COC2CCCCC2)cc1	100.4
Cn1cnnc1CN1CCC2(CCCN(C3CCCC3)C2=O)C1 (configuration not stated)	103.4
C[C@@H](NC(=O)c1cccn1C)c1c(-c2ccc(Cl)cc2)noc1C(=O)O	1.666
Cn1ccc(C(=O)N2C[C@@H]3OCCN(c4ncccn4)[C@@H]3C2)n1.O=C(O)C(F)(F)F	98.93
Cc1nc(C2CCN(C(=O)COC(C)C)CC2)cc(N2CCOCC2)n1	30.46
CC1(C)CN(C(=O)Nc2cc(C(F)(F)F)c[nH]c2=O)CCO1	99.91
